Shown are actives, neighbours in structure and some others; about 17% of the full set was active somewhere.
TDP1 cell noCPT: qHTS for Inhibitors of human tyrosyl-DNA phosphodiesterase 1 (TDP1): qHTS in cells in absence of CPT; DT40 Tdp1-/- hTDP1 cells, no CPT, ATP luminescence, 48 h; Potency, µM (top dose mostly 46.2 µM), actives largely listed as inhibitors; hit rate 15% among 420,000; also: nearly all actives have a fitted effect of over 55% in size
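Chicken DT40 Tdp1-/- cells complemented with human TDP1, screened without camptothecin (DMSO vehicle only), 400 cells/well. Compounds pin-transferred, cells incubated at 37 °C for at least 48 hr. Growth read as ATP-dependent luminescence (CellTiter-Glo, 30 min at RT).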
HepG2 tox: counter-screen for TGF-b inhibitors: cytotoxicity in HepG2 cells | HepG2 CAGA-GFP viability, ATP luminescence, 18 h | Potency, µM (highest dose often 46.1 µM), hits mostly cytotoxic | hit rate 0.76% among 410,000 | AID 588856
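CellTiter-Glo luminescence gave cytotoxicity after 18 hours at 37 degrees C. The cells were HepG2 CAGA-GFP in 1% FBS DMEM, stimulated with 500 pg/mL TGF-beta after compound addition. %Activity was normalised to no-cell wells (complete cell-killing) and DMSO (no toxicity), and curves were fitted and classified.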
TGFb inhibitor: blocks TGF-b signaling. hit rate 1.2% among 410,000. HepG2 CAGA-GFP TGF-b/SMAD3 reporter, GFP fluorescence, 18 h; TGF-beta stimulated, 500 pg/mL final. Potency, µM (top dose mostly 46.1 µM), actives largely listed as inhibitors; also: nearly all actives have a fitted effect of over 65% in size
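TGF-beta reporter screen: HEPG2 CAGA-GFP, 1% FBS, 500 pg/mL TGF-beta final, 18 h; per-cell GFP summed per well; curves fitted and categorized by class.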
ATXN viability: cell viability loss in ATXN counter-screen. S2 cells (HEK-293 line with an ATXN2-luciferase reporter) viability, CellTiter-Fluor protease fluorescence, 24 h. Potency, µM (highest dose often 56.7 µM), usual class: cytotoxic. hit rate 0.49% among 400,000; also: nearly all actives have a fitted effect of over 40% in size
ATXN2 expr inh: inhibitors of ATXN2 expression. hit rate 0.72% among 360,000. Potency, µM (doses to about 57 µM), most hits filed as inhibitors. HEK-293 ATXN2-luciferase reporter, luminescence, 24 h. AID 1745845; also: nearly all actives have a fitted effect of over 55% in size
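ATXN2-luciferase reporter cells (luciferase flanked by upstream and downstream ATXN2 gene portions) were treated 24 h at 37 °C with compounds at up to 57 uM. SteadyGlo luminescence gave expression; GF-AFC fluorescence gave viability.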
TDP1 cell CPT: DT40-hTDP1 cell growth loss with CPT; hit rate 12% among 420,000; chicken DT40 Tdp1-/-;hTDP1 cells + 20 nM CPT, ATP luminescence, 48 h; Potency, µM (series often up to 46.2 µM), actives largely listed as inhibitors; also: nearly all actives have a fitted effect of over 55% in size
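Chicken DT40 Tdp1-/- cells stably complemented with human TDP1 were seeded at 400 cells/well in medium containing 20 nM camptothecin, exposed to pin-transferred compounds, and grown at 37 °C for at least 48 hr. Viability was read as ATP luminescence.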
Large screens that a line does not name were inactive. Calls follow the shape of the dose curve; as a rule, active = well fitted curve in the direction sought with a large enough effect; inconclusive = small, poorly fitted or top-dose-only effect, or another doubt; inactive = no such curve, though single readings can be large; an effect the other way counts as inactive or inconclusive.

COc1ccc(Nc2cc(C)c3cc(NC(=O)COc4cccc(C)c4)ccc3n2)cc1	TDP1 cell noCPT 15µM, TGFb inhibitor inconclusive, ATXN viability inconclusive, ATXN2 expr inh inconclusive, TDP1 cell CPT 16µM
O=C(CN1C(=O)CCSc2ccc(S(=O)(=O)N3CCCC3)cc21)Nc1cccc(F)c1	TDP1 cell noCPT inconclusive, TDP1 cell CPT 13µM (no result: ATXN viability, ATXN2 expr inh)
O=C(CCN1C(=O)/C(=C/c2ccccc2Cl)SC1=S)NN1CCOCC1	TDP1 cell noCPT inconclusive, TDP1 cell CPT inconclusive
CN1CCN(c2ccc(CNS(=O)(=O)Cc3ccc(Cl)cc3)cc2)CC1	TDP1 cell noCPT 16µM, ATXN viability inconclusive, ATXN2 expr inh inconclusive, TDP1 cell CPT inconclusive
COc1ccc(S(=O)(=O)N2CCC(C(=O)Oc3ccc(C)cc3)CC2)cc1OC	none
Cc1nc(C(F)(F)F)ccc1C(=O)N1CCC1(C)C(=O)NS(=O)(=O)c1ccc2ccccc2c1 (stereo not given)	none
Cc1ccc(NC(=O)C2CCN(S(=O)(=O)c3ccccc3)CC2)cc1	ATXN viability inconclusive
CCCOC(=O)c1ccc(NC(=O)c2ccccc2OC)cc1	TDP1 cell noCPT inconclusive, TDP1 cell CPT inconclusive
Cn1nnnc1Sc1ncnc2scc(-c3cccc(S(C)(=O)=O)c3)c12	TGFb inhibitor inconclusive, ATXN viability inconclusive, ATXN2 expr inh 8.9µM (no result: TDP1 cell noCPT, TDP1 cell CPT)
Cc1nn(C(C)C(=O)NCCCc2ccccc2)c(=O)c2nn(-c3ccccc3)c(C)c12 (stereo not given)	TDP1 cell noCPT inconclusive, TDP1 cell CPT inconclusive
CCOc1ccc(CNC(=O)c2ccc3c(c2)nc2n3CCC(C)C2)cc1OC (stereo not given)	none (no result: ATXN viability, ATXN2 expr inh)
COc1ccc(F)cc1-c1cc(C(=O)NCc2cccc(C(F)(F)F)c2)[nH]n1	TDP1 cell noCPT inconclusive, TGFb inhibitor inconclusive, TDP1 cell CPT inconclusive
COc1ccc(-c2cc(C(=O)NCc3ccc(C)cc3)c3cc(C(C)C)ccc3n2)cc1	TDP1 cell noCPT inconclusive
CCN(CC)C(=O)C1CCN(Cc2cn(C)nc2-c2ccc(Oc3ccccc3)cc2)CC1	TDP1 cell noCPT 21µM, TDP1 cell CPT inconclusive (no result: ATXN2 expr inh)
CC(C)c1ccc(CN2CCC2(C)C(=O)Nc2cnc3ccccc3c2)cc1 (stereo not given)	TDP1 cell noCPT 25.9µM, ATXN viability inconclusive, TDP1 cell CPT 18.4µM
COc1cc2c(cc1OC)C(COc1ccc3c(C)cc(=O)oc3c1)N(C(=O)c1ccc(Cl)cc1)CC2 (stereo not given)	TDP1 cell noCPT inconclusive, TDP1 cell CPT inconclusive
COc1ccc(NC(=S)NCCc2c(C)[nH]c3ccc(OC)cc23)cc1	TDP1 cell noCPT inconclusive, TDP1 cell CPT inconclusive
CCCN1CCc2c(sc(NC(=O)c3ccc(S(=O)(=O)N(C)c4ccccc4)cc3)c2C(N)=O)C1	TDP1 cell noCPT inconclusive, ATXN viability inconclusive, TDP1 cell CPT 21µM
COc1cccc(CN(CCC(C)C)S(=O)(=O)c2cc(Br)ccc2Br)c1	TDP1 cell noCPT 16µM, TGFb inhibitor inconclusive, TDP1 cell CPT 18µM
CCCSCCCNC(=O)C1CCN(C(=O)c2cnn(-c3ccccc3)c2-n2cccc2)CC1	TDP1 cell noCPT inconclusive, TGFb inhibitor inconclusive, TDP1 cell CPT 18µM
Cn1nc(C(F)(F)F)c(CO)c1Sc1ccc(F)cc1	none
CCn1nc(C)cc1C(=O)NCC1Cc2cccc(-c3cccnc3)c2O1 (stereo not given)	TDP1 cell noCPT inconclusive (no result: HepG2 tox, TGFb inhibitor, ATXN2 expr inh)
Cc1sc2ncnc(N3CCC(C(=O)Nc4ccc(OC(F)F)c(Cl)c4)CC3)c2c1C	TDP1 cell noCPT inconclusive, TGFb inhibitor inconclusive, ATXN viability inconclusive, TDP1 cell CPT inconclusive (no result: ATXN2 expr inh)
Cc1ccc(NC(=O)CCC(=O)N/N=C/c2ccccc2O)cc1	TDP1 cell noCPT 15µM, ATXN viability inconclusive, TDP1 cell CPT 10µM (no result: ATXN2 expr inh)
Cc1ccc(S(=O)c2ccc(NC(=O)C3CC3)cc2C#N)cc1 (stereo not given)	TDP1 cell noCPT 23.1µM, TDP1 cell CPT 18.4µM
Cc1ccc(SCCC(=O)N/N=C/c2cccnc2)cc1	TDP1 cell CPT inconclusive
Cc1cccc(C)c1OCC(=O)Nc1cccc(-c2nnc(-c3ccccc3)o2)c1	TDP1 cell noCPT 16µM, TDP1 cell CPT 18µM
Cc1ccc(-c2cc(-c3ccccc3)nc(N/N=C/c3cccnc3)n2)cc1	TDP1 cell noCPT inconclusive, TGFb inhibitor inconclusive, TDP1 cell CPT 29µM
O=C(CCCC(=O)OCC(F)(F)C(F)F)Nc1ccccc1F	none
Cc1ccc(Cn2nc(C)c(NC(=O)c3cc(-c4ccco4)on3)c2C)cc1	TDP1 cell noCPT inconclusive, ATXN2 expr inh inconclusive, TDP1 cell CPT inconclusive
N/C(Cc1ccc(Cl)cc1)=N\OC(=O)CCc1ccccc1	TDP1 cell noCPT inconclusive (no result: ATXN2 expr inh)
Cc1cc2oc(C(=O)N3CCN(Cc4ccccc4)CC3)c(C)c2cc1C	TDP1 cell noCPT inconclusive, TDP1 cell CPT 25.9µM
CCN(CC)CCOC(=O)c1ccc(N/C=C(/C#N)c2nc(-c3ccc4c(c3)OCO4)cs2)cc1	TDP1 cell noCPT 5.2µM, ATXN2 expr inh inconclusive, TDP1 cell CPT 3.7µM
O=C1NCCN(CC2CCN(CCc3ccccc3)CC2)C1=O	none
O=C1[C@H]2[C@@H](c3ccc(C(F)(F)F)cc3)N[C@]3(CCCN(CC4CCCCC4)C3=O)[C@H]2C(=O)N1Cc1ccccc1	TDP1 cell noCPT 23µM, TGFb inhibitor inconclusive, ATXN viability inconclusive, TDP1 cell CPT 23µM
C/C=C\C(=O)Nc1cccc(C2=NOC3(C2)C[C@@H](C(N)=O)N(C(=O)c2ccc(Cl)cc2)C3)c1 (stereo not given in full)	none
CCCC/C=C1\CCc2c([nH]c3ccccc23)C1=O	none
O=C(O)c1ccc(NNC(=S)Nc2cc(C(F)(F)F)ccc2Cl)cc1	TDP1 cell noCPT inconclusive, TDP1 cell CPT inconclusive
Cc1ccc(C2=CC(c3ccccc3)n3ncnc3N2)cc1 (stereo not given)	TDP1 cell noCPT inconclusive, TDP1 cell CPT inconclusive (no result: ATXN viability)
Cc1ccc(C(=O)Nc2cccc(C(F)(F)F)c2)cc1NC(=O)c1csc(-c2ccncc2)n1	TDP1 cell noCPT 4.11µM, ATXN viability inconclusive, ATXN2 expr inh inconclusive, TDP1 cell CPT 6.51µM
CCc1nc2ccc(C(=O)Nc3cc(-c4ccccc4)ccc3OC)cn2c1N(C)Cc1nccs1	TDP1 cell noCPT 9.2µM, TGFb inhibitor inconclusive, ATXN viability inconclusive, TDP1 cell CPT 13µM
COc1ccc(N2CCC(CNC(=S)Nc3ccc(C)cc3C)C2)cc1 (stereo not given)	TDP1 cell noCPT 18.4µM, TGFb inhibitor inconclusive, ATXN viability inconclusive, TDP1 cell CPT inconclusive (no result: ATXN2 expr inh)
C/C=C/C=N/Nc1nc(-c2ccc([N+](=O)[O-])cc2)cs1	TDP1 cell noCPT 23µM, TDP1 cell CPT inconclusive
O=C(Nc1ccccc1)Nc1ccc(O)c2ccccc12	TDP1 cell noCPT 11.6µM, TGFb inhibitor inconclusive, TDP1 cell CPT 1.64µM (no result: ATXN2 expr inh)
CCN(CC)CCNC(=O)c1ccc(NC(=O)C2CCN(c3ncnc4sc(C)c(C)c34)CC2)cc1	TDP1 cell noCPT 23µM, TGFb inhibitor inconclusive, ATXN2 expr inh inconclusive, TDP1 cell CPT 18µM
Cc1cccc(OCC(=O)Nc2ccccc2N2CCN(C(=O)C(C)C)CC2)c1C	TDP1 cell noCPT inconclusive, ATXN2 expr inh inconclusive, TDP1 cell CPT 21µM
NC(Cc1ccc(C(F)(F)F)cc1)c1csc(Nc2cc(Oc3ccccc3)ncn2)n1 (stereo not given)	TDP1 cell noCPT inconclusive, TGFb inhibitor inconclusive, ATXN viability inconclusive, ATXN2 expr inh inconclusive, TDP1 cell CPT inconclusive

Screening data (PubChem)
